We go through 4 compounds from PubChem BioAssay (NCI).

Experiment in all cases: NCI-60 one-dose screen, 48 h (100 = growth as untreated, 0 = no growth, -100 = all killed)
In test [1] the test system is NCI-H226 lung. The following applies: 10 µM.
The test system of test [2] is NCI-H322M lung. The following applies: 10 µM.
Test [3] deals with HOP-62 NSCLC. The following applies: 10 µM.
The subject of test [4] is NCI-H460 lung. To be noted: 10 µM.
In test [5] the test system is HOP-92 NSCLC. To be noted: 10 µM.
Test [6] relates to NCI-H522 lung. The following applies: 10 µM unless noted.
The test system of test [7] is A549/ATCC NSCLC. The following applies: 10 µM.
Test [8] has as its system 786-0 renal. To be noted: 10 µM.
Test [9] relates to COLO 205 colon. To be noted: 10 µM.
The subject of test [10] is DU-145 prostate. The following applies: 10 µM unless noted.
For test [11], the system named is K-562 leukemia. To be noted: 10 µM.
Test [12] has as its system MALME-3M melanoma. The following applies: 10 µM.
For test [13], the system named is MDA-MB-231 breast. To be noted: 10 µM.
For test [14], the system named is RXF 393 renal. To be noted: 10 µM unless noted.
Test [15] deals with SF-268 CNS. The following applies: 10 µM.
The subject of test [16] is SF-295 CNS. To be noted: 10 µM.
Test [17] relates to SF-539 CNS. To be noted: 10 µM.
For test [18], the system named is UACC-257 melanoma. To be noted: 10 µM.
Test [19] relates to M14 melanoma. The following applies: 10 µM.

Several values for one entry are separate records, joined by “and”; a condition that tells them apart may be missing. Identical values can stand only once. This is part of a sample that, as a whole, favours compounds with a hit. Of some 83,000 tested, about 20% had one in any assay.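 Cells were grown in 96-well plates and exposed to the test compound at a single concentration for 48 hours; results are reported as percent growth, with values below 10 considered active.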 Activity calls are given as the source filed them.

As for `Cc1nc(N=C(N)N)nc2ccc3ccccc3c12`, the growth was 25.8% (inactive) in test [1]; -3.99% (active) in test [2]; -14% (active) in [3]; -44.4% (active) in test [4]; -25.5% (active) in test [5]; -35.1% (active) in test [6]. Further, the growth in [7] is 20.6% (inactive); in test [8], 10.8% (inactive); in test [9] it was -16.4% (active); in [10], 5.58% (active); in [11], -4.93% (active); in test [12] it was -37.8% (active). For the same compound, the growth in [13] is -0.868% (active); in [14] it was 4.87% (active); in [15], -25.4% (active); in test [16], 1.84% (active); in [17], 4.58% (active); in test [18], -9.97% (active).

On to `CCCCCCCCCCCCSC(=NC)NC`, for which the growth in [1] is 66.3% (inactive) and 79.1% (inactive); in [2] it was 52.8% (inactive) and 95.6% (inactive); in test [3], 76.3% (inactive) and 87.2% (inactive); in [4], 4.19% (active) and 42.7% (inactive); in test [5], -1.15% (active) and 36% (inactive); in test [6], 57.7% (inactive) and 85% (inactive). Besides, the growth in test [7] was 64.4% (inactive) and 87.7% (inactive); in test [8] it was -23.8% (active) and 62.9% (inactive); in test [9], -85.4% (active) and -86.3% (active); in test [10], 41.3% (inactive) and 75.6% (inactive); in [11], 3.08% (active) and 2.7% (active); in test [12] it was 40% (inactive) and 72.8% (inactive). In addition, the growth in test [13] was -28.3% (active) and 40.4% (inactive); in [14], 40.9% (inactive) and 70.6% (inactive); in test [15], 40.9% (inactive) and 74.9% (inactive); in test [16], 4.6% (active) and 65% (inactive); in [17], 29.3% (inactive) and 55.4% (inactive); in [18] it was 66.4% (inactive) and 98.2% (inactive).

Regarding `CC(C)(C)CC(C)(C)c1ccc(OCCO)cc1`, the growth is 105% (inactive) in test [1]; 115% (inactive) in test [2]; 110% (inactive) in [3]; 117% (inactive) in test [4]; 96.4% (inactive) in test [7]; 109% (inactive) in [8]. The growth in test [9] was 110% (inactive); in [10], 111% (inactive); in test [11] it was 93.4% (inactive); in test [12] it was 158% (inactive); in test [13], 106% (inactive); in test [14], 119% (inactive). For the same compound, the growth is 108% (inactive) in [15]; 109% (inactive) in test [16]; 96.8% (inactive) in [17]; 108% (inactive) in test [18]; 112% (inactive) in test [19].

As for `COc1cccc2c1C(=O)c1c(O)c3c(c(O)c1C2=O)C[C@@](O)(C(C)=O)C[C@@H]3OC1CC(N)C(O)C(C)O1` (stereo partly specified), the growth was -6.94% (active) in [1]; 3.64% (active) in test [2]; -26.1% (active) in [3]; -25.3% (active) in [4]; -25.2% (active) in test [5]; -52% (active) in test [6]. Moreover, the growth in test [7] was -29.9% (active); in test [8] it was -18.5% (active); in test [9], -54.3% (active); in test [10], -11.4% (active); in [11], -49.5% (active); in test [12] it was -77.1% (active). Besides, the growth in test [13] was -17.9% (active); in test [14], -46.9% (active); in [15], -14.5% (active); in [16], -26.9% (active); in test [17], -70.9% (active); in test [18] it was -33.3% (active).
